Laboratory results from PubChem BioAssay AID624330 (Southern Research Specialized Biocontainment Screening …, 2012).
Where “and” joins values, the source holds several entries; their conditions need not be identical. Identical values can stand only once. Hit rate of the full screen: of about 340,000 compounds, about 2,100 (0.62%) were called active.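 The calls were made as follows: active = first-screen hits whose inhibition reached a set limit at any dose in the follow-up dose series; inconclusive = inhibition above the set first-screen limit but never retested; inactive = the rest.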 These entries were drawn from the full list. Potency and affinity values are given separately.

target: Rac GTPase-activating protein 1 (Homo sapiens) (UniProt Q9H0H5); test: MgcRacGAP GTPase-activating activity inhibitors, confirmation, biochemical, ADP Hunter fluorescence, primary and confirmatory (AID 624330); details: MgcRacGAP-stimulated Rac1 GTP hydrolysis, at 30 µM, stronger effect = higher value, GST-tagged Rac1 F28L mutant substrate;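 also: fluorescence reports GDP produced by GAP-driven GTP hydrolysis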
Sequence (Q9H0H5 whole entry, looked up): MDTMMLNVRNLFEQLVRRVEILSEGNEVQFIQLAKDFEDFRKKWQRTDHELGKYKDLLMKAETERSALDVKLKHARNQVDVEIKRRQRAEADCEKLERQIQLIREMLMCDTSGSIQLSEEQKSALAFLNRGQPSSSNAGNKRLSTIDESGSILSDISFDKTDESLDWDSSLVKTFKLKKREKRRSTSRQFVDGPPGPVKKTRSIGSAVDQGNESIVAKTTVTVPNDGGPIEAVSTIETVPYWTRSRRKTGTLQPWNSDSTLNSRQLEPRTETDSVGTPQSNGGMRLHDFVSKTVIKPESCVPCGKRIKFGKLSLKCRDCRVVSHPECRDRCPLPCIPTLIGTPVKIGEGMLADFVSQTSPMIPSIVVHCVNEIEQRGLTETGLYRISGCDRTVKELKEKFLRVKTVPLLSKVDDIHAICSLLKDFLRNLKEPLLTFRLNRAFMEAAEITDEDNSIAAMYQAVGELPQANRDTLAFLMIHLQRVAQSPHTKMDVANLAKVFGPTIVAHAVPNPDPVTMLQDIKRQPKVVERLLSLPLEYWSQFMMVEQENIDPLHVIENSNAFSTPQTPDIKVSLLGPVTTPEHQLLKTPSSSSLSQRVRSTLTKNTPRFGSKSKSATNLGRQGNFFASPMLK

inhibition, inactive:
COc1ccc(OC)c(NC(=O)COC(=O)CCCN2C(=O)c3ccccc3C2=O)c1 3.2%
C[C@@H]1COC(=O)CCC/C=C\C[C@@H](CC(=O)N(CCO)Cc2ccccc2)C(=O)N1 4.52%
COc1ccc(-c2cc3ccccc3n2CC(O)CN2CCC(C)CC2)cc1 (stereo not drawn) 9.85%
COc1ccc(-c2cc3ccccc3n2CC(O)CN2CCOCC2)cc1 (stereo not drawn) 4.64%
COc1ccc(C(=O)N/C(=C\c2ccc(-c3cccc([N+](=O)[O-])c3)o2)C(=O)NCCCN2CCOCC2)cc1 -23.2%
Cc1cccc(C)c1NC(=O)Cn1nnc(-c2ccc(N3CCOCC3)cc2)n1 3.65%
Cc1nc(N2CCN(c3ccccc3F)CC2)[nH]c(=O)c1C 6.5%
Cc1c(C(=O)N(Cc2ccncc2)CC2CCCO2)oc2c(F)cccc12 (stereo not drawn) 5.69%
COc1cc(/C=N/n2cnnc2)ccc1OC(=O)c1ccco1 16.6%
COc1cc(/C=N/NC(=O)c2ccncc2)ccc1OC(=O)c1cc(OC)c(OC)c(OC)c1 16.1%
COc1cc(C=O)ccc1OC(=O)c1ccncc1 14.9%
COc1cc(C=O)ccc1OC(=O)c1cccnc1 7.23%
COc1cc(CC(=O)OCc2cccc([N+](=O)[O-])c2)cc(OC)c1OC 2.78%
CCCCCC(=O)Nc1ccc(N2CCN(C(=O)CCC)CC2)cc1 -1.29%
CCOC(=O)C1(Cc2cccc(OC)c2)CCN(CC(O)CO)CC1 (stereo not drawn) -0.09%
CCOc1ccc(-c2nc3c(s2)CCc2onc(-c4ccc(OC)cc4)c2-3)cc1 1.06%
O=S(=O)(c1ccccc1Cl)N1CCCC1c1nc(-c2cccc(Cl)c2)no1 (stereo not drawn) 2.74%
C[C@@H](C(=O)OCC(=O)NCCc1ccc(S(N)(=O)=O)cc1)N1C(=O)C2CCCCC2C1=O (stereo partly drawn) -3.1%
CCCn1c(=S)[nH]c2cc(Cl)ccc21 9.71%
COc1ccc2c(c1)-c1c(sn(-c3ccccc3)c1=S)C(C)(C)N2 18.2%
COc1ccc(-n2sc3c(c2=S)-c2cc(OC)ccc2NC3(C)C)cc1 -3.29%
Cc1ccc(CNc2nc3ccccc3n2C)cc1 13.6%
CC(C)NC(=O)Nc1ccc2c(c1)C(=O)N([C@H](C)CO)C[C@H](C)[C@@H](CN(C)C(=O)Nc1ccc(C(F)(F)F)cc1)O2 12.5%
Cc1ccc(C(C)C)c(OCC#CCN2CCOCC2)c1 30.8%
CCCN(CCC)CCOc1cc(C)ccc1C(C)C 18.2%
O=C(c1cc2ccccc2oc1=O)N(Cc1ccccc1F)C1CCS(=O)(=O)C1 (stereo not drawn) 6.33%
OCCCNCc1ccc(Cl)cc1Cl -1.18%
COc1ccc(C)cc1NC(=O)n1ncc2cc(Cl)ccc21 8.15%
COc1cc(NC(=O)n2ncc3cc(Cl)ccc32)cc(OC)c1 5.31%
COc1ccc(S(=O)(=O)Nc2cccc(SC)c2)cc1C(=O)N1CCOCC1 9.83%
Cc1ccccc1C(=O)NC(=S)Nc1ccccc1N1CCCC1 13.5%
Cc1ccc(NC2=C([N+](=O)[O-])CS(=O)(=O)C2)cc1 7.24%
CC(=O)Nc1ccc(Nc2ccc([N+](=O)[O-])cn2)cc1 16.8%
O=[N+]([O-])c1ccc(Nc2ccc(F)cc2)nc1 6.73%
O=[N+]([O-])C1=C(Nc2cccc3ccccc23)CS(=O)(=O)C1 9.69%
O=C(CSc1ncccn1)Nc1ccc(Cl)c(S(=O)(=O)N2CCOCC2)c1 7.79%
CCOC(=O)N1CCN(CC(O)COc2c(OC)cccc2OC)CC1 (stereo not drawn) 9.23%
Cc1cc(C(=O)CCC(=O)Nc2ccc(C(N)=O)cc2)c(C)s1 15%
O=C(NC1CCCCC1)c1csnn1 -0.31%
CS(=O)(=O)N1CCN(Cc2ccccc2C(F)(F)F)CC1 8.59%
Fc1ccccc1CN1CCCCCCC1 10.2%
C=CCOc1ccccc1CN1CCSCC1 14.2%
O=S1(=O)CCN(Cc2ccccc2C(F)(F)F)CC1 1.13%
CCOC(=O)N1CCN(Cc2ccccc2F)CC1 17.8%
C=CCOc1ccccc1CN1CCCCCC1 13%
Cc1ccc(S(=O)(=O)N2CCN(Cc3ccccc3C(F)(F)F)CC2)cc1 13%
Cc1ccccc1CN1CCN(Cc2ccccc2C(F)(F)F)CC1 25.3%
O=C1CCCC2=C1C(c1cccc(O)c1)C1=C(N2)c2ccccc2C1=O (stereo not drawn) -0.19%
Cc1ccc(NC(=O)C2Cc3ccccc3C(=O)O2)cc1 (stereo not drawn) -7.83%
O=C(CN(C(=O)CCC(=O)Nc1ccccn1)C1CCCC1)NCc1ccccc1 4.99%
CCOc1ccccc1NC(=O)c1ccc2nc[nH]c2c1 4.69%
CCN(C(=O)COC(=O)c1ccc(=O)n(Cc2ccccc2)n1)C1CCCCC1 0.9%
O=S(=O)(NCC1CCCO1)c1ccc(Br)cc1 (stereo not drawn) 12.2%
CCOc1ccc(CCN2C(=S)N([C@@H](CC(C)C)CN3CCCC3CN3C(=S)NC[C@@H]3Cc3ccc(O)cc3)C[C@@H]2CC(C)C)cc1 (stereo partly drawn) 13.7%
Cc1csc(NC(=O)C2CCCN2C(=O)Oc2ccccc2)n1 (stereo not drawn) 7.03%
O=C(O)c1ccc(CSc2nnnn2-c2ccc(F)cc2)cc1 2.94%
Cc1cc(C)nc(SCC(=O)c2ccc(F)cc2)n1 3.61%
Cc1cc(SCC(=O)O)nc2ccccc12 5.6% and 2.66%
COc1ccc(-n2nnnc2SCC(=O)c2ccc(O)c(O)c2)cc1 9.34%
Cc1cc(C)nc(SCC(=O)c2ccc(C)c(C)c2)n1 -8.22%
Cc1cc(SCC(=O)c2ccc3c(c2)OCO3)nc2ccccc12 6.55%
COCCN(CC(=O)NCc1ccc(OC)cc1)C(=O)CCC(=O)Nc1nccs1 9.76%
COc1ccc(/C=C/C(=O)Oc2cc(C)[nH]c(=O)c2[N+](=O)[O-])cc1OC -3.35%
O=C(/C=C/c1ccc2c(c1)OCO2)NCCS(=O)(=O)N1CCN(c2ccccc2)CC1 -2.85%
Cc1cc(C)n(-c2cc(C)c(C)cc2Br)n1 4.26%
Cc1ccnc(Nc2nc(-c3ccc(F)cc3)cs2)c1 7.49%
COc1ccc(-c2csc(Nc3cc(C)ccn3)n2)cc1OC 13.4%
Cc1ccnc(Nc2nc(-c3ccccc3)cs2)c1 12.8%
Cc1ccnc(Nc2nc(-c3ccc(Cl)cc3)cs2)c1 4.43%
C[C@]12c3[nH]c4cc(-c5ccco5)ccc4c3CCN1C(=O)[C@@H](CC(=O)NCc1cccc(C(F)(F)F)c1)C[C@@H]2C(=O)N1CCCCC1 10.5%
CC(C)NC(=O)c1ccc(N(Cc2ccccc2)S(C)(=O)=O)cc1 4.09%
O=S(=O)(NCC1(N2CCOCC2)CCCCC1)c1ccccc1Cl -7.11%
CN1CCN(CCCC(=O)c2ccc(C3CCCC3)cc2)CC1 6.04%
O=C(O)c1cc([N+](=O)[O-])c(N2CCCC2)c([N+](=O)[O-])c1 9.56%
CCc1ccc(N(CC(=O)NC(C)(C)C)C(=O)CNC(=O)c2cccs2)cc1 11.2%
CCOC(=O)c1c(NC(=O)CCl)sc(CN(C)C)c1-c1ccccc1 -14%
Cn1c(=O)c2c(ncn2Cc2cccc(Cl)c2)n(C)c1=O 9.29%
O=C(CCC1CCCC1)N1CCN(C(=O)C2CC2)CC1 -4.27%
CCN1CCN(CC2CC3C=CC2C3)CC1 (stereo not drawn) 24.6%
O=C(CCC1CCCC1)N1CCC(N2CCCCCC2)CC1 21.7%
Cc1ccc(OCC(=O)N2CCCCCCC2)cc1 9.5%
O=C(c1ccccc1F)N1CCN(CC2CC3C=CC2C3)CC1 (stereo not drawn) 27.7%
Cc1ccc(S(=O)(=O)N2CCN(CC3CC4C=CC3C4)CC2)cc1 (stereo not drawn) 23.4%
Cc1ccc(OCC(=O)N2CCN(S(C)(=O)=O)CC2)cc1 11.9%
C1=CC2CC1CC2CN1CCN(c2ccccc2)CC1 (stereo not drawn) 14.6%
COc1ccccc1CN1CC(C(=O)NCC2(O)CCCCC2)CCC1=O (stereo not drawn) -29.3%
ONC=Nc1cccc2nonc12 4.4%
Cc1ccccc1NC(=O)COC(=O)c1cccc(S(=O)(=O)N2CCCCC2)c1 0.63%
COc1ccc(CCN(C(=O)C(F)(F)F)C(C(=O)NC2CCCCC2)c2ccc(C)s2)cc1OC (stereo not drawn) 4.06%
Cc1ccc(S(=O)(=O)N2CCN(C(=O)N(C)C)CC2)cc1 2.84%
O=C(Nn1cnc2ccccc2c1=O)c1ccc(Cl)c([N+](=O)[O-])c1 9.36%
COn1c(-n2nc(C)cc2C)nc2ccccc2c1=O 3.26%
O=C(COc1ccccc1)N1CCCC1 2.28%
CS(=O)(=O)N1CCN(CC2CC3C=CC2C3)CC1 (stereo not drawn) 26.4%
CCS(=O)(=O)N1CCN(CC2CC3C=CC2C3)CC1 (stereo not drawn) 3.64%
O=C(COc1ccccc1)N1CCN(C(=O)COc2ccccc2)CC1 2.47%
S=C(Cc1ccccc1)NCCc1ccccc1 9.14%
Cc1noc(C)c1N=Nc1ccc(Br)cc1C(=O)O 4.04%
